Source: PubChem BioAssay
An excerpt weighted towards active compounds, which were near 6% of everything screened.
VDR inhibitor: Inhibitors of the vitamin D receptor (VDR): qHTS | Vitamin D3 receptor (Homo sapiens), P11473 | 0.93% of 400,000 active | AID 504847, 2011 | Potency, µM, for inactives: max response, negative = inhibition, actives largely listed as inhibitors | VDR-SRC2-3 peptide fluorescence polarization, 2 h
Target sequence (P11473 whole entry, looked up): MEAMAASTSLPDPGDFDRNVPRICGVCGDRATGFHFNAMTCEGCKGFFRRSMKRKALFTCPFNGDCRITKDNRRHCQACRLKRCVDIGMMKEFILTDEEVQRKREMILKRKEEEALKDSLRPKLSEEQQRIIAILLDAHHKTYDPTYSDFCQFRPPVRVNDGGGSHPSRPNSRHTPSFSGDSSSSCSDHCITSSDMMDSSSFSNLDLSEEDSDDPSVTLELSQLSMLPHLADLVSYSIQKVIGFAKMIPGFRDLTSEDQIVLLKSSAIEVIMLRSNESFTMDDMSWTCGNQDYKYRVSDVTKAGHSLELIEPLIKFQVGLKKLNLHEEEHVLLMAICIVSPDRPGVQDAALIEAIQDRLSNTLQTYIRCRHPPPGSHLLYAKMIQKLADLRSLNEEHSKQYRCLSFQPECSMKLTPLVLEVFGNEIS
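Measured by FP: displacement of SRC2-3 coactivator peptide from VDR by library compounds, following a two-hour ambient incubation.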
PLK1 PBD inh: qHTS for Inhibitors of PLK1-PDB (polo-like kinase 1 - polo-box domain): Primary Screen | Serine/threonine-protein kinase PLK1 (Homo sapiens), P53350 | Plk1 PBD binding of FITC phosphopeptide, fluorescence polarization | Potency, µM, for the others: max response, negative = inhibition, most hits filed as inhibitors | 2.8% of 360,000 active | AID 720504, 2013; also: series mostly up to about 57 µM; nearly all actives have a fitted effect of over 65% in size
Sfp inh: qHTS Assay for Inhibitors of Bacillus subtilis Sfp phosphopantetheinyl transferase (PPTase). 4'-phosphopantetheinyl transferase ffp (Bacillus subtilis), Q9F4F7. 3.5% of 310,000 active. Biochemical Sfp PPTase activity, qHTS. Potency, µM, without a hit: largest response in the series, negative = inhibition, most hits filed as inhibitors;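 also: the enzyme is Sfp with the accession as filed and its product quenches rhodamine fluorescence; 0% = enzyme reaction without inhibitor and -100% = no enzyme wells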
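Fluorescence-quenching assay: 15 nM Sfp-PPTase preincubated 15 min at room temperature with compound, then 5 uM rhodamine-CoA and 12.5 uM BHQ-2-labelled YbbR peptide added. Fluorescence (ex 525/em 598 nm) read at start and after 30 min; difference gives rate.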
Tau ThT inhib: qHTS for Inhibitors of Tau Fibril Formation, Thioflavin T Binding. Microtubule-associated protein tau (Homo sapiens), P10636. recombinant tau K18 P301L, heparin-induced fibrillization, ThT fluorescence. Potency, µM (doses to about 57.4 µM), for the others: at the highest dose activity, negative = inhibition, actives largely listed as inhibitors. 2.1% of 270,000 active; also: nearly all actives have a fitted effect of over 55% in size
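ThT emission at 510 nm, taken 1 hr after adding 30 uM dye, quantifies aggregates formed when 20 uM heparin acts on human tau K18 P301L for 6 hr at 37 C.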
Tau fluor cs: Counterscreen qHTS for Inhibitors of Tau Fibril Formation, Fluorescence Polarization | tau K18 P301L Alexa594 fluorescence, heparin fibrillization | Potency, µM (titrated, usually from 57.7 µM), for the others: at the highest dose activity change, negative = decrease | 0.93% of 280,000 active | AID 1463, 2008; also: nearly all actives have a fitted effect of over 55% in size
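Human tau K18 P301L (15 uM unlabeled, 0.24 uM Alexa 594-labeled) in 100 mM sodium acetate pH 7 with 20 uM heparin, 6 hr at 37 C. ThT 30 uM added, 1 hr ambient; Alexa 594 FP and total fluorescence read at 555/632 nm.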
Tau FP inhib: qHTS for Inhibitors of Tau Fibril Formation, Fluorescence Polarization | Microtubule-associated protein tau (Homo sapiens), P10636 | Potency, µM (doses to about 57.7 µM), for inactives: at the top dose activity, negative = inhibition, most hits filed as inhibitors | 0.39% of 280,000 active | K18 P301L tau heparin fibrillization, Alexa594 FP, 6 h | AID 1468, 2008; also: nearly all actives have a fitted effect of over 55% in size
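FP of Alexa 594-tau after heparin (20 uM) induction. Substrate: human K18 P301L, 15 uM unlabeled, 0.24 uM labeled. Buffer 100 mM sodium acetate pH 7. 6 hr, 37 C.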
The depositor's hits bear a star; u = inconclusive; x = no result given; [ ] = another dose, or the depositor's remark. Calls follow the shape of the dose curve; as a rule, active = well fitted curve in the direction sought with a large enough effect; inconclusive = small, poorly fitted or top-dose-only effect, or another doubt; inactive = no such curve, though single readings can be large; an effect the other way counts as inactive or inconclusive. Unless noted, % is scaled to controls: 0 for no effect and ±100 for the full control effect; potency is read from the fitted curve at half-maximal effect.

SMILES	VDR inhibitor	PLK1 PBD inh	Sfp inh	Tau ThT inhib	Tau fluor cs	Tau FP inhib
COc1ccc(Cn2c(CCC(=O)Nc3ccc(C)cc3)nc3cccnc32)cc1	-17%	24µM*	2%	8%	-12%	10%
Cc1ccc(-c2nnnn2-c2ccc(C)cc2)cc1	u	17µM*	8%	-7%	-10%	-4%
Cc1ccccc1NC(=O)CSCC(=O)Nc1ccccc1C	9%	-2%	2%	-9%	-4%	4%
CCN(CC)C(=O)C1=C(C)N(CCC2=CCCCC2)C(=O)C(CC(=O)NC(c2ccccc2)c2ccccc2)C1 (stereo not drawn)	x	1%	x	x	x	x
COc1ccc(C(C)C)cc1S(=O)(=O)NCCc1c(C)[nH]c2c(Cl)cccc12	1%	x	x	u	u	2%
O=C(NC(=S)Nc1cc(S(=O)(=O)N2CCOCC2)ccc1O)c1ccco1	u	12µM*	45µM*	-6%	-4%	-1%
COc1ccc(C(=O)NNC2=NC(C)(C)Cc3ccccc32)cc1	-3%	-11%	9%	10%	5%	6%
O=C(CSc1nnc(NC(=O)C2CCC2)s1)Nc1ccc(N2CCOCC2)cc1	2%	u	-5%	6.3µM*	-29%	6%
CCOC(=O)c1c(C)n(-c2ccccc2)c2ccc(OC(=O)c3ccc(OCC)c(OCC)c3)cc12	-26%	x	x	u	-12%	-15%
COc1ccc(NC(=O)CSc2nncn3c2cc2oc(C)cc23)cc1OC	14%	x	x	u	-21%	6%
Cc1ccc(C)c(C(=O)CSc2n[nH]c(C)n2)c1	u	u	79µM*	0%	1%	-5%
Cc1ccc2ncc(C(=O)NC(C)c3ccccc3)c(=O)n2c1 (stereo not drawn)	-9%	x	x	7%	-5%	6%
N#C/C(=C\c1ccc(-c2cccc(Cl)c2)o1)C(=O)Nc1cccc2cccnc12	-16%	-12%	-1%	2.5µM*	-17%	8%
CC1(OC(=O)C2CCCC2)C(=O)C=C2C=C(c3ccsc3)N(CC3CC3)C=C2C1=O (stereo not drawn)	-21%	-29%	18%	u	-12%[11.6 µM]	-1%[11.6 µM]
Cc1cc(Cl)c(OCCOCCN2CCCCC2)c(Br)c1	-11%	-11%	63µM*	-5%	2%	0%
CN(C)c1ccc(NC(=O)c2ccc(COc3cccc(Cl)c3)o2)cc1	2%	2%	u	11µM*	u	u
CN(Cc1ccccc1)C(=O)c1cccc(NC(=O)c2nsc3ccccc23)c1	10%	x	x	-14%	-22%	-3%
COc1ccccc1CNS(=O)(=O)N(C)C	7%	21µM*	8%	-7%	-2%	0%
Cc1cc(C)nc(SCC(=O)Nc2ncc3c(n2)CC(C)(C)CC3=O)n1	-15%	0%	0%	-3%	-3%	5%
CCC(=O)N1CCCC(C)(C(=O)Nc2nccc3cccnc23)C1 (stereo not drawn)	x	5%	x	x	x	x
NC(=S)N/N=C/c1ccccc1[N+](=O)[O-]	-7%	u	4.5µM*	-7%	1%	-3%
COc1cc(C(=S)N(C)C)ccc1O	-12%	9.5µM*	40µM*	u	-7%	-4%
CCCCCCOc1ccc(/C(C)=N/NC2=NCCN2)cc1	-7%	3%	56µM*	x	x	x
O=C(Cc1cccc(C(F)(F)F)c1)Nc1ccccc1	-2%	24µM*	0%	-4%	-13%	u
NC(=O)C1CCN(C(=S)c2ccc(-c3ccc(Br)cc3)o2)CC1	2%	12µM*	16µM*	u	-11%	-8%
O=C(Nc1ccc(S(=O)(=O)Nc2cnc3ccccc3n2)cc1)c1cc(F)c(F)cc1Cl	u	30µM*	21%	x	x	x
